The supplement of paper PMC4954754
Values joined by “and” are separate entries in the source; they are usually repeats but may differ in a detail not shown here. Identical values can stand only once. ± gives the uncertainty stated by the source.

System: HEK293T-Rex ERSE-FLuc
Assay: ERSE-FLuc reporter activation, triplicate confirmation, relative to 500 nM thapsigargin (% of thapsigargin); higher = stronger ATF6/ERSE reporter activation
Settings: 6.8 µM; 18 h; screen: confirmation
Experimental: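 HEK293T-Rex cells stably expressing the ERSE-firefly luciferase (BiP promoter, ATF6-preferring) or XBP1-splicing Renilla luciferase (IRE1/XBP1s) reporter, 1536-well plates, compound at 6.8 µM for 18 hr at 37 °C; luminescence read […] and expressed as % activation = 100*(compound - median DMSO)/(median 500 nM thapsigargin - median DMSO). Primary screen was single-pass; confirmation screen in triplicate (mean ± SD).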

Question: With `O=C1/C(=C/c2ccc(O)c(O)c2)Oc2cc(O)ccc21` as the molecule, how does the ERSE-FLuc reporter activation read?
Answer: 26.9 ± 5.9

Question: For `CCOc1cccc(C(=O)Nc2ccc(Br)cn2)c1`, which ERSE-FLuc reporter activation is on record?
Answer: 26 ± 3.3

Question: For `Nc1ccc2nc(-c3ccccn3)[nH]c2c1`, which ERSE-FLuc reporter activation is on record?
Answer: 26.8 ± 9.3

Question: For `CC(C)c1ccc(/C=N\NC(=O)c2ccccc2)cc1`, which ERSE-FLuc reporter activation is on record?
Answer: 27.4 ± 3.1

Question: `OCCNc1nc(Nc2ccc(Cl)c(Cl)c2)nc2ccccc12` was tested. Which ERSE-FLuc reporter activation did it give?
Answer: 87.6 ± 9.4

Question: Which ERSE-FLuc reporter activation does the source give for `Cc1ccc(NC(=O)/C=C/c2ccco2)nc1` here?
Answer: 27.9 ± 7.1

Question: With `Cc1nn(-c2ccc(F)cc2)c2ncc(C(=O)NCc3ccco3)c(Cl)c12` as the molecule, how does the ERSE-FLuc reporter activation read?
Answer: 54.5 ± 3.9

Question: How did the ERSE-FLuc reporter activation turn out when `CCc1cc2c(=O)c(-c3ccc4c(c3)OCCO4)coc2cc1OC` was run?
Answer: 34.7 ± 3.1

Question: How did the ERSE-FLuc reporter activation turn out when `N#Cc1c(NC(=O)c2ccc(Br)cc2)sc2c1CCCC2` was run?
Answer: 27.3 ± 5.2

Question: `O=C(Nc1ccccc1O)c1ccc(C(=O)c2ccccc2)cc1` was tested. Which ERSE-FLuc reporter activation did it give?
Answer: 41.5 ± 9.7

Question: Which ERSE-FLuc reporter activation does the source give for `CCOc1ccc(NC(=O)c2ccc3c(c2)OCO3)c([N+](=O)[O-])c1` here?
Answer: 30.1 ± 1.8

Question: With `COc1ccc(/C(C)=N/OC/C(O)=C(\C#N)c2nc3ccccc3[nH]2)cc1OC` as the molecule, how does the ERSE-FLuc reporter activation read?
Answer: 31.3 ± 11

Question: For `CN(C)c1ccc(/C=N/NC(=O)c2cccc(Br)c2)cc1`, which ERSE-FLuc reporter activation is on record?
Answer: 26.5 ± 2.7

Question: For `Nc1nc(Nc2ccc(Cl)cc2)nc2ccccc12`, which ERSE-FLuc reporter activation is on record?
Answer: 30.7 ± 5.2

Question: `COc1ccc(/C=C(\C#N)c2nc(-c3ccco3)cs2)cc1O` was tested. Which ERSE-FLuc reporter activation did it give?
Answer: 35.1 ± 3.9

Question: Which ERSE-FLuc reporter activation does the source give for `CC(=O)c1cccc(Nc2nc(-c3ccc(O)c(O)c3)cs2)c1` here?
Answer: 31.6 ± 5.1

Question: `CC(C)CC(c1nnnn1C1CCCC1)N1CCN(C(=O)c2ccco2)CC1` (stereo not drawn) was tested. Which ERSE-FLuc reporter activation did it give?
Answer: 29.5 ± 1

Question: `COc1cccc(C2=NOC(C(=O)Nc3cc(C)ccc3O)C2)c1` (stereo not drawn) was tested. Which ERSE-FLuc reporter activation did it give?
Answer: 30.3 ± 8.3

Question: Which ERSE-FLuc reporter activation does the source give for `CC(=O)N1CCc2c([nH]c3ccccc23)C12CCN(CCCOc1ccccc1)CC2` here?
Answer: 44.2 ± 8.7

Question: For `O=c1cc(-c2ccc(O)c(O)c2)oc2cc(O)cc(O)c12`, which ERSE-FLuc reporter activation is on record?
Answer: 46 and 36.9

Question: Which ERSE-FLuc reporter activation does the source give for `C=CCNC(=O)c1cc(-c2ccccc2)on1` here?
Answer: 43.4 ± 5

Question: How did the ERSE-FLuc reporter activation turn out when `COc1ccccc1/C=C/C(=O)Nc1ccc(Cl)cn1` was run?
Answer: 27.9 ± 6.6

Question: For `COc1ccccc1-c1nnc(Nc2nc3c(OC)cccc3s2)o1`, which ERSE-FLuc reporter activation is on record?
Answer: 51 ± 10

Question: `CCOc1ccc2nc(NC(=O)c3ccn(C)n3)sc2c1` was tested. Which ERSE-FLuc reporter activation did it give?
Answer: 30 ± 23

Question: How did the ERSE-FLuc reporter activation turn out when `Cc1cc(C)c(OCC(=O)N/N=C/c2ccc(O)c(O)c2)c(Br)c1` was run?
Answer: 28.7 ± 6.2

Question: How did the ERSE-FLuc reporter activation turn out when `N#Cc1c(NC(=O)c2ccc3c(c2)OCO3)sc2c1CCCC2` was run?
Answer: 28.7 ± 6.8

Question: How did the ERSE-FLuc reporter activation turn out when `Fc1ccc(-c2nnc3ccc(N4CCN(c5ccccn5)CC4)nn23)cc1` was run?
Answer: 34.3 ± 3.5

Question: `CC(C)CNC(=O)c1cc(-c2ccc(F)cc2)no1` was tested. Which ERSE-FLuc reporter activation did it give?
Answer: 26.6 ± 1.6

Question: Which ERSE-FLuc reporter activation does the source give for `NC(=O)c1c(NC(=O)c2cccc3ccccc23)sc2c1CCC2` here?
Answer: 32 ± 1.6

Question: Which ERSE-FLuc reporter activation does the source give for `Cc1ccc2nc(NC(=O)c3cccc4ccccc34)sc2c1` here?
Answer: 43.1 ± 7.8

Question: Which ERSE-FLuc reporter activation does the source give for `Nc1ccc2nc(/C=C/c3ccccc3)[nH]c2c1` here?
Answer: 36.7 ± 5.2

Question: How did the ERSE-FLuc reporter activation turn out when `Cc1ccc2c(N)c(C(=O)c3ccc4c(c3)OCO4)sc2n1` was run?
Answer: 35.9 ± 4.3

Question: For `CCN(CC)c1ccc(NC(=O)c2cccc(OC)c2)cc1`, which ERSE-FLuc reporter activation is on record?
Answer: 26.1 ± 1.1

Question: For `CCCNC(=O)c1cc(-c2cccs2)on1`, which ERSE-FLuc reporter activation is on record?
Answer: 51.5 ± 5.4

Question: With `Cc1ccn2cc(-c3ccc(O)c(O)c3)nc2c1` as the molecule, how does the ERSE-FLuc reporter activation read?
Answer: 36.4 ± 12

Question: `N#C/C(=C(/O)c1cc(-c2ccccc2)nc2ccccc12)c1nc2ccccc2[nH]1` was tested. Which ERSE-FLuc reporter activation did it give?
Answer: 31.1 ± 13

Question: With `Nc1ccc(-c2nc3cc(N)c(Cl)cc3[nH]2)cc1` as the molecule, how does the ERSE-FLuc reporter activation read?
Answer: 32.5 ± 3.7

Question: Which ERSE-FLuc reporter activation does the source give for `COC(=O)c1c(NC(=O)CCl)sc(C(=O)Nc2cccc([N+](=O)[O-])c2)c1C` here?
Answer: 37.6 ± 7.8
